The text below walks through data of PubChem BioAssay AID2419 (Southern Research Specialized Biocontainment Screening …, 2010).

Measured potencies and affinities stand elsewhere. The source made the active and inactive calls. How the calls were made is not given here.

The nature of the experiment: antiviral activity against WNV, CPE read-out – cell-based (AID 2419). To be noted: West Nile virus-infected cells, stronger effect = higher value; at 200 µM unless noted.
With `O=C(CSc1nc2ccc(F)cc2c(=O)n1-c1ccccc1)Nc1ccc2c(c1)CCC2`, the max CPE inhibition is 3.95% (inactive).

For the molecule `O=C(CSc1nc2ccccc2c(=O)n1-c1ccc(F)cc1F)Nc1ccc(N2CCOCC2)cc1`, the max CPE inhibition is 1.05% [at 0.39 µM] (inactive).

For `OC1c2cc(Br)ccc2N=C2CCCCN21` (stereo not given), the max CPE inhibition is 0.62% [at 3.13 µM] (inactive).

Regarding `OC1c2c(F)cccc2N=C2CCCN21` (stereo not given), the max CPE inhibition was 0.91% [at 0.39 µM] (inactive).

On to `OC1c2c(F)cccc2N=C2CCCCN21` (stereo not given), for which the max CPE inhibition was 0.91% [at 0.39 µM] (inactive).

Take `C=CCN(C(=O)c1ccccc1Cl)c1nc(-c2ccc(OC)cc2)cs1`: the max CPE inhibition is 1.14% (inactive).

As to `COc1cccc2c(=O)n(-c3ccccc3)c(SCC(=O)Nc3ccc4c(c3)CCC4)nc12`, the max CPE inhibition is 2.38% [at 12.5 µM] (inactive).

Turning to `O=C(CSc1nc2cccc(I)c2c(=O)n1-c1ccccc1)Nc1ccc2c(c1)CCC2`, the max CPE inhibition was 3.08% (inactive).

With `COc1ccc(Cn2nc(C)cc2OC(=O)c2ccccc2)cc1`, the max CPE inhibition is 1.5% (inactive).

Take `Cc1cccc2c(=O)n(-c3ccccc3)c(SCC(=O)Nc3ccc4c(c3)CCC4)nc12`: the max CPE inhibition is 2.82% [at 25 µM] (inactive).

`OC1c2cc(Cl)cc(Cl)c2N=C2CCCN21` (stereo not given): the max CPE inhibition was 1.94% [at 0.78 µM] (inactive).

On to `COc1ccc(Cn2nc(C)cc2OC(=O)c2c(F)ccc(C)c2F)cc1`, for which the max CPE inhibition was 14% (inactive).

On to `O=C(CSc1nc2cccc(F)c2c(=O)n1-c1ccccc1)Nc1ccc2c(c1)CCC2`, for which the max CPE inhibition is 2.29% [at 25 µM] (inactive).

Take `Cc1cc(OC(=O)c2c(F)cccc2F)n(Cc2ccccc2)n1`: the max CPE inhibition is 1.92% (inactive).

Turning to `O=C(CSc1nc2ccccc2c(=O)n1-c1ccc(F)cc1)Nc1ccc2c(c1)CCC2`, the max CPE inhibition is 29.6% [at 100 µM] (inactive).

With `OC1c2c(F)cccc2N=C2CCCCCN21` (stereo not given), the max CPE inhibition is 1.99% [at 0.39 µM] (inactive).

Regarding `Cc1ccc2nc(SCC(=O)Nc3ccc4c(c3)CCC4)n(-c3ccccc3)c(=O)c2c1`, the max CPE inhibition is 6.42% [at 25 µM] (inactive).

With `COc1ccc(Cn2nc(C)cc2OC(=O)c2c(F)cccc2F)cc1`, the max CPE inhibition is 1.63% (inactive).

Regarding `OC1c2cc(Br)ccc2N=C2CCCCCN21` (stereo not given), the max CPE inhibition was 6.41% [at 0.78 µM] (inactive).

In the case of `OC1c2cc(I)ccc2N=C2CCCN21` (stereo not given), the max CPE inhibition was 0.77% [at 0.39 µM] (inactive).
